This passage reports composite z-score and z-score results from PubChem BioAssay.

Assay [1] concerns XIP peptide (Xip251-270) binding. The assay can be described thus: XIP fragment 251-270 binding compounds – biochemical, small-molecule microarray, fluorescence 635/667 nm, 0.1 µg/mL protein, primary screen (AID 1182). Conditions: fluorescent protein binding, 635 nm, higher = more signal, called active from +8 up or from −8 down.
For a further assay, the system named is XIP peptide (Xip251-270). In words: compounds binding XIP fragment 251-270 – biochemical, small-molecule microarray, fluorescence 635/667 nm, 0.5 µg/mL protein, primary screen (AID 1183). As to conditions: fluorescence 635 nm, higher = more signal.
Assay [2] in a line: blood-stage malaria parasite viability loss – strain 3D7, DAPI fluorescence, 100 nL, primary screen (AID 1184).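 Note: parasites grown inside human red blood cells in medium with human serum.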 As to conditions: P. falciparum 3D7 growth, 3 d, higher = more signal.
The target in assay [3] is Homeobox protein Hox-A13 (Mus musculus) (UniProt Q62424). In words: disruptors of Hoxa13 oligonucleotide interaction – biochemical, fluorescence polarization, labeled oligonucleotide, primary screen (AID 1185). Conditions: Hoxa13:DNA binding, 15 min, higher = more signal, called active from +8 up or from −8 down. On the technique in general: Fluorescence polarisation rises when a labelled molecule tumbles more slowly, as on binding a larger partner.

Assay [4] in a line: blockers of DNA damage checkpoint Chk1 activation – imaging, HeLa, hydroxyurea, phospho-Chk1 antibody, percent positive cells, primary screen (AID 1186). Conditions: hydroxyurea-induced phospho-Chk1 immunofluorescence imaging, higher = more signal.
Assay [5] is described as follows: blockers of DNA damage checkpoint Chk1 activation – imaging, HeLa, hydroxyurea, phospho-Chk1 nuclear intensity, primary screen (AID 1187). Conditions: hydroxyurea-induced phospho-Chk1 immunofluorescence imaging, higher = more signal.

The source made the active and inactive calls. Unless noted, the rule behind the calls is not given here.

Sequence of Homeobox protein Hox-A13 (Mus musculus) (Q62424 whole entry, looked up): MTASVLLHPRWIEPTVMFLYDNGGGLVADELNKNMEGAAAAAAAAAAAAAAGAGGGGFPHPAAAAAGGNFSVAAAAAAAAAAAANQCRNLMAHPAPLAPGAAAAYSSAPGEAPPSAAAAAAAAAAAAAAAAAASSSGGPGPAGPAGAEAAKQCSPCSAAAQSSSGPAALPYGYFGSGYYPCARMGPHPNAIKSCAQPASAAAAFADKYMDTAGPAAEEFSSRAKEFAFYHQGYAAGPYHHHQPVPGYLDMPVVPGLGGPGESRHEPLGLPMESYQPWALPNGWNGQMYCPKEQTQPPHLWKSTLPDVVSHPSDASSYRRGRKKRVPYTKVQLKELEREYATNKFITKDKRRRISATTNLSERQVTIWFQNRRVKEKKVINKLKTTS

For `CC[C@@H](O[Si](C#C[Si](C(C)C)(C(C)C)C(C)C)(C(C)C)C(C)C)c1cn([C@H](CO)Cc2ccccc2)nn1`, the composite z-score in assay [1] was -0.0433 (inactive); in the assay on XIP peptide (Xip251-270) it was 0.411. Also, the z-score in assay [2] was -0.348; in assay [3] it was -1.31 (inactive); in assay [4], -0.058 (inactive); in assay [5], -0.0008 (inactive).
For the compound `COCCOC(=O)N1C(=O)[C@@]2(c3cc(C#CC4=CCCCC4)ccc31)[C@H](c1ccc(O)cc1)N1[C@H](c3ccccc3)[C@H](c3ccccc3)OC(=O)[C@H]1[C@@H]2C(=O)N1CCc2cc(OC)c(OC)cc2C1`, the composite z-score in assay [1] was 2.12 (inactive); with XIP peptide (Xip251-270), 0.556. Besides, the z-score in assay [2] was -2.06; in assay [3] it was 0.0698 (inactive); in assay [4], 0.301 (inactive); in assay [5], 0.404 (inactive).
Regarding `COC(=O)[C@H](Cc1ccccc1)N1CC(C)(OC)O[C@@H](Cc2ccccc2)[C@H]1/C=C/C1CC1` (stereo not given in full), the composite z-score in assay [1] was 0.242 (inactive); in the assay on XIP peptide (Xip251-270), -0.128. Besides, the z-score in assay [2] is 0.291; in assay [3], -4.77 (inactive); in assay [4], 0.512 (inactive); in assay [5], 1.22 (inactive).
As for `C=C(COC)C(=O)CC[C@@H](OC(=O)c1ccccc1-c1ccccc1C(=O)O)c1ccccc1OCCO`, the composite z-score in assay [1] was 0.106 (inactive); in the assay with XIP peptide (Xip251-270) it was 0.17. In addition, the z-score in assay [2] was -2.51; in assay [3], -5.71 (inactive); in assay [4] it was 0.788 (inactive); in assay [5] it was 0.888 (inactive).
Consider `CCc1cccc(NC(=O)O[C@H]2[C@H](OC(=O)Nc3ccccc3-c3ccccc3)[C@H](OC(=O)Nc3ccccc3-c3ccccc3)[C@@H](OC)O[C@@H]2CO)c1`, for which the composite z-score in assay [1] was 0.187 (inactive); in the assay on XIP peptide (Xip251-270), 0.591. In addition, the z-score in assay [2] is -2.53; in assay [3] it was -1.39 (inactive); in assay [4], -0.36 (inactive); in assay [5], 0.0172 (inactive).
In the case of `COCCOC(=O)N1C(=O)[C@@]2(c3ccccc31)[C@H](C(=O)Nc1nc3ccccc3s1)[C@H]1C(=O)O[C@H](c3ccccc3)[C@H](c3ccccc3)N1[C@@H]2c1ccccc1OCCO`, the composite z-score was 0.238 (inactive) in assay [1] and 0.801 in the assay with XIP peptide (Xip251-270). For the same compound, the z-score is -1.68 in assay [2], -0.587 (inactive) in assay [3], 0.152 (inactive) in assay [4] and 0.367 (inactive) in assay [5].
As to `CCCCCCCCCCC(O)C1C=CC2C(=O)N(C)C(=O)C2N1Nc1ccccc1` (stereo not given), the composite z-score was 1.04 (inactive) in assay [1] and -1.39 in the assay with XIP peptide (Xip251-270). The z-score is -0.0339 in assay [2], -2.87 (inactive) in assay [3], 0.999 (inactive) in assay [4] and 0.135 (inactive) in assay [5].
As for `O=C(O)C1=CC[C@H]2C(=O)N(c3ccccc3)C(=O)[C@@H]12`, the composite z-score in assay [1] is 0.688 (inactive); with XIP peptide (Xip251-270) it was 0.783. In addition, the z-score in assay [2] was 0.0472; in assay [3], -3.04 (inactive); in assay [4], -0.416 (inactive); in assay [5], -0.647 (inactive).
On to `CC1CC/C=C\[C@H]2OC34C=CCN(CCN5CCOCC5)C(=O)[C@H]3N(C(CO)C(C)C)C(=O)[C@@H]4C2C(=O)O1` (stereo not given in full), for which the figures for the composite z-score (in assay [1]; with XIP peptide (Xip251-270)) were 0.287 (inactive) and 0.054, respectively. Besides, the z-score in assay [2] is -0.0648; in assay [3], -7 (inactive); in assay [4], 0.607 (inactive); in assay [5], 0.284 (inactive).
With `CCCC=C(CCC)[C@@H](NC(=O)c1ccc(C(=O)OC)cc1)c1ccc(C(=O)OC)cc1`, the figures for the composite z-score (in assay [1]; in the assay on XIP peptide (Xip251-270)) were -0.0958 (inactive) and -0.345, respectively. Further, the z-score was -0.685 in assay [2], -2.06 (inactive) in assay [3], 0.151 (inactive) in assay [4] and -0.745 (inactive) in assay [5].
As for `COCCCNC(=O)[C@]1(Cc2ccccc2CN=[N+]=[N-])N=C(c2ccc(OCCCO)cc2)O[C@@H]1c1ccccc1N=[N+]=[N-]`, the figures for the composite z-score (in assay [1]; in the assay with XIP peptide (Xip251-270)) were 0.228 (inactive) and -0.184, respectively. In addition, the z-score in assay [2] is -2.03; in assay [3], -0.994 (inactive); in assay [4], -0.364 (inactive); in assay [5], -0.601 (inactive).
Take `C=CCNC(=O)[C@H]1[C@@H]2C(=O)O[C@@H](c3ccccc3)[C@@H](c3ccccc3)N2[C@@H](c2ccc(O)cc2)[C@]12C(=O)Nc1ccccc12`: the composite z-score in assay [1] was -0.067 (inactive); in the assay with XIP peptide (Xip251-270), 0.821. For the same compound, the z-score in assay [2] was 0.478; in assay [3], -3.97 (inactive); in assay [4] it was 0.0866 (inactive); in assay [5] it was 0.432 (inactive).
Turning to `C=CCC(OC(C)=O)[C@@H]1[C@@H](N(Cc2cccc3ccccc23)C(=O)c2ccc(C)cc2)c2cc(OCCCO)ccc2N1C(=O)Cc1ccc2ccccc2c1` (stereo not given in full), the composite z-score was -0.929 (inactive) in assay [1] and 0.0814 in the assay on XIP peptide (Xip251-270). In addition, the z-score in assay [2] is -0.145; in assay [3], -0.0782 (inactive); in assay [4] it was -0.648 (inactive); in assay [5] it was -0.416 (inactive).
As to `C=CCNC(=O)[C@@H]1[C@H]2C(=O)O[C@H](c3ccccc3)[C@H](c3ccccc3)N2[C@H](c2ccc(OCCO)cc2)[C@@]12C(=O)Nc1ccc(C#CCNC(N)=O)cc12`, the composite z-score was 2.5 (inactive) in assay [1] and 0.561 in the assay on XIP peptide (Xip251-270). Further, the z-score in assay [2] is 0.175; in assay [3], -3.63 (inactive); in assay [4], 0.286 (inactive); in assay [5] it was 0.0132 (inactive).
In the case of `Cc1c(NC(=O)/C(C#N)=C/C=C/c2ccc([N+](=O)[O-])cc2)c(=O)n(-c2ccccc2)n1C`, the figures for the composite z-score (in assay [1]; with XIP peptide (Xip251-270)) were 1.97 (inactive) and 0.77, respectively. In addition, the z-score in assay [2] is -0.363; in assay [3], -4.12 (inactive); in assay [4], -0.023 (inactive); in assay [5], 0.501 (inactive).
